Source: the supplement of paper PMC3334620
The full ranking holds about 33,000 sequences; the median of “E-score (-0.5 to 0.5)” is about -0.035, and the highest 2% start at about 0.35. The sample holds the highest values, similar sequences and a random draw of the others, so the mix is not that of the screen.

Biological target: T1, Pdr3 (UniProt P33200)
T1 sequence: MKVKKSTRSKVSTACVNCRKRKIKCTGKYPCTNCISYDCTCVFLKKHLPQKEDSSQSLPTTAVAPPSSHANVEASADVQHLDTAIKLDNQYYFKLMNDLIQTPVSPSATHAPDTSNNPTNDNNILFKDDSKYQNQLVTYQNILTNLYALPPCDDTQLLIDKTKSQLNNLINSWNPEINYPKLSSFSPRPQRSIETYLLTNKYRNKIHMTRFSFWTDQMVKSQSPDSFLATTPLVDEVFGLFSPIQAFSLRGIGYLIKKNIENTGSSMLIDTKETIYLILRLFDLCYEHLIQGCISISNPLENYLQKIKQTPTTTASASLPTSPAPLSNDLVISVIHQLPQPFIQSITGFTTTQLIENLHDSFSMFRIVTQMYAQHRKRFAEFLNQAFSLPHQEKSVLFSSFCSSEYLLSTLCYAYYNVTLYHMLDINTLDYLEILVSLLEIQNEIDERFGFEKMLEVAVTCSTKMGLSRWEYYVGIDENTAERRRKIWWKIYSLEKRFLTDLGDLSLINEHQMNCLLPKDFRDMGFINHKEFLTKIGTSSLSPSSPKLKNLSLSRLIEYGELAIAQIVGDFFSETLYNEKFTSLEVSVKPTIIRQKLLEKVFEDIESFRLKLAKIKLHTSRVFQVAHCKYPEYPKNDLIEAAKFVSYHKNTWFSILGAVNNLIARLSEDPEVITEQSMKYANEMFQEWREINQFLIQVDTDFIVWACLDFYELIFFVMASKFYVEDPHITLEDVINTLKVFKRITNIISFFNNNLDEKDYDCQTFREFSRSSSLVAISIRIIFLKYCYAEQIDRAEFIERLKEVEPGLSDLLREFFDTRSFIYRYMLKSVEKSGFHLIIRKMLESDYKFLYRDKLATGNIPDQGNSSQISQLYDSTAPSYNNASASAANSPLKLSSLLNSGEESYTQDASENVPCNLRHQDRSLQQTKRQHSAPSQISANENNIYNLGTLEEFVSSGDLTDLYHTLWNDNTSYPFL
Experiment: PBM E-score (8-mer binding enrichment) (E-score (-0.5 to 0.5)); higher = stronger / more preferred TF binding
Conditions: protein concentration: 200 nM; construct: GST-full length
Description: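 Universal 'all 10-mer' protein binding microarrays (Agilent AMADID 015681) probed with GST-tagged S. cerevisiae TFs (full-length or DBD) made by in vitro transcription/translation (PURExpress), about 100-200 nM. Bound TF was detected with fluorescent anti-GST. Each ungapped 8-mer (which stands for itself and its reverse complement) is scored by the PBM enrichment score (E-score), a modified Wilcoxon-Mann-Whitney statistic from -0.5 to +0.5, computed with the Universal PBM Analysis Suite. Scale: above 0.35 generally sequence-specific binding.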

Sequence	PBM E-score
AATCCCGA	0.358
TGGGAACA	0.0839
CCTCGAAA	-0.114
GCCCGGGA	0.393
ATGCGGTC	0.21
CGTTGCCC	0.101
CGCGGCAA	0.341
CCGGGGCC	0.367
CGGACGGA	0.367
GGGGCGTA	-0.114
CAGGATCG	0.0205
CGGCAGCA	0.109
AAATCTAT	-0.00749
ACAGTGGT	-0.156
AGGATCCC	0.152
AAATAGTA	0.152
GACGTCTC	-0.145
ACCCGGGC	0.424
AGGAACTC	0.0544
CACGGGAG	0.0682
CCCATCCA	0.00501
ACTCAACC	-0.035
GTCGCGAA	0.0709
CCCACGGG	0.311
GCCGCGCA	0.188

Sequence	PBM E-score
CCGGGCCG	0.399
CCCGCGAC	0.175
ACCGGAGG	0.281
AGCAATGA	-0.0334
AGCTGCTG	-0.0512
CAAGGAAG	-0.0209
GGCCGGAC	0.216
CCGCGCGA	0.303
TATCCCGA	0.305
GACAAGGA	-0.0759
ATCCGAAA	0.248
GGGGAAAC	0.206
CGATCTGA	0.0713
AGCCGGAT	0.391
CTCCGAAG	0.311
ATGGAGCG	0.0393
TTGGAAAA	-0.141
TCCGCCGA	0.376
ATCCAATG	-0.208
CCGGAGAC	0.37
GTCTTCAA	-0.189
AAGATGAC	-0.202
CAGGTAAA	-0.0305
AGCTCCGC	0.287
ACGGAAAA	0.403

Sequence	PBM E-score
CCGCGCGC	0.332
CCCGGCCG	0.357
CGTGTTCC	0.383
GGGGATAA	0.0548
GCACGGGA	0.315
CGGGTTCC	0.414
ACCACGGG	0.205
CCCGGAGA	0.387
CGCCGGAC	0.316
GCCTCTTA	-0.109
AAAACGGA	0.314
CCGATGGC	0.175
TGGAGTAA	-0.0368
CGACCTCC	0.208
CCTAGTGC	-0.0662
ATTAAGAG	-0.0729
CTTCCGTC	0.403
ATGGTTCC	0.371
ATGGTCCC	-0.0703
CTTCCGGA	0.451
CGCAATGC	-0.0405
GCGGACCA	0.366
CCCGGAAA	0.449
AATCCCAT	-0.0271
ACAAGCCC	-0.157

Sequence	PBM E-score
GGTATTAC	0.225
AAATCCGT	0.246
CTACTTAC	-0.312
AGCGCCCT	0.0102
GCCACGGC	0.0607
GGCCGGCC	0.326
AACGGAGC	0.275
ATTTCCCA	0.0046
CGCGGACA	0.361
AAATACGG	0.0148
GCTGGTAC	0.029
TAGCGGAA	0.357
CTATCCAC	0.0063
AGTGCAAC	-0.107
ATTACCGG	0.243
CCGGCCCG	0.375
GCGACACA	-0.0561
CGCCGACG	0.0962
AGGATAAC	-0.212
ATCTAGAG	-0.177
ATCCAAAA	-0.00928
GAGCATTA	-0.0816
ACAGCCCG	0.0226
CAGCCGGC	0.324
CCGTGGAG	0.382

Sequence	PBM E-score
GCGGGTGA	0.26
AGTGTTCC	0.301
CGCAGATC	-0.0483
GCAAGCCC	-0.0061
AGGAAGCC	-0.0295
GGGAACTA	0.0485
TCAACGCA	-0.0152
ATGTTATC	0.0774
CGGAATCA	0.456
ATCCGCGC	0.309
AACTTCCA	0.0852
AAAGCTTT	0.00459
TAGTCCCA	-0.187
GGAAGATA	0.234
GGAGTCAC	-0.0786
AGTATGCC	-0.0201
CCTTTCCC	0.235
GGTCCGGA	0.413
ACCGCGCA	0.0742
GACATCTA	-0.0109
CGGTTAAA	0.0999
CTCTCGGC	0.118
ACCGGGTA	0.154
GCCGGAAC	0.476
AGGCGGCG	0.0493

Sequence	PBM E-score
AATCGTCA	-0.112
GAGACCGA	0.0506
TCCCGGGA	0.485
AAGTGCTC	-0.107
CCCGGCCC	0.247
ATAAGGTG	-0.0163
GGCGGACC	0.357
AATCCGGG	0.354
AATTCGCA	0.255
GGCGGAAA	0.361
AACGCAAT	0.115
GTGGTGGA	-0.0783
GGGCGGTA	0.195
AAGCGCTT	0.21
AACGGAAT	0.468
AACTAGAC	-0.106
CCGGGGAA	0.356
TAAGCCCA	-0.113
GGACGGCC	0.188
ACCCGTTG	0.0389
ACGTACGA	-0.133
AAGATAGA	-0.184
GCGTTCCC	0.139
CAGCCACG	0.145
AAGCGAAA	-0.0467

Sequence	PBM E-score
CGGAACAC	0.483
AGGGTCAA	-0.0253
GCCCAGAC	-0.222
CGGAACAG	0.466
CCGGATCA	0.389
GCCGCGGC	0.484
ATCAAAGC	0.0706
CTGGTTCC	0.264
TCAGGAAA	-0.128
AAAAGCAC	-0.291
ACCCGGCA	0.256
TATTCCAA	-0.091
CCACAGCG	-0.0122
CTTTCCAA	-0.0271
TATGTCAA	0.0343
ACACGGAT	0.302
GCGGAAAA	0.397
TAGGGAAA	-0.15
AGCCCCGG	0.303
ATCTTCCC	0.268
TACTCGGA	0.336
ATTCCGAC	0.413
